Data taken from PubChem BioAssay (NCATS).
Values joined by “and” are separate entries in the source; they are usually repeats but may differ in a detail not shown here. Equal values may be shown once. A number with no mark means an inactive call. Inconclusive results are not listed. Entries that show only a call come without a potency. Active and inactive are the calls of the source. Unless noted, calls follow the shape of the dose curve; as a rule, active = well fitted curve in the direction sought with a large enough effect; inconclusive = small, poorly fitted or top-dose-only effect, or another doubt; inactive = no such curve, though single readings can be large; an effect the other way counts as inactive or inconclusive.

What was measured:
[1] = Drug repurposing screens with cells derived from glioblastoma tumor samples (AID 1345199); details: GBM patient neurospheres viability, ATP luminescence, 48 h; also: nearly all actives have a fitted effect of over 40% in size; also: potency is read from the fitted curve at half-maximal effect
Outline: (§1)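 Four patient lines of CD133+ GBM neurospheres were screened at several concentrations; hits were retested in those lines plus three slower-growing GBM lines, using 48-hour treatment and ATP-based viability.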

astro = control astrocytes; assay: as above; details: viability, ATP luminescence, 48 h; series mostly up to 45.9 µM
Outline: as §1

HeLa = assay: Primary qHTS to identify gynecologic anti-cancer compounds using libraries of approved drugs and bioactive compounds (AID 1345084); details: Gynecologic cancer cell panel viability, ATPlite luminescence, 48 h; series mostly up to 57.5 µM; also: nearly all actives have a fitted effect of over 55% in size; also: potency is read from the fitted curve at half-maximal effect
Outline: (§2)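 Measured: luminescence after ATPlite addition (15 min, RT). Exposure: 48 h, 37 C, 5% CO2.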

Hek293T = assay: as above; details: Gynecologic cancer cell panel viability, ATPlite luminescence, 48 h, control line for the selectivity index; series mostly up to 57.5 µM
Outline: as §2

JEG-3 = assay: as above; details: Gynecologic cancer cell panel viability, ATPlite luminescence, 48 h; series mostly up to 57.5 µM
Outline: as §2

OV90 = assay: as above; details: Gynecologic cancer cell panel viability, ATPlite luminescence, 48 h; series mostly up to 57.5 µM
Outline: as §2

Tov112D = assay: as above; details: Gynecologic cancer cell panel viability, ATPlite luminescence, 48 h; series mostly up to 57.5 µM
Outline: as §2

PA-1 = assay: as above; details: Gynecologic cancer cell panel viability, ATPlite luminescence, 48 h; series mostly up to 57.5 µM
Outline: as §2

SKOV3 = assay: as above; details: Gynecologic cancer cell panel viability, ATPlite luminescence, 48 h; series mostly up to 57.5 µM
Outline: as §2

Tov-21-G = assay: as above; details: Gynecologic cancer cell panel viability, ATPlite luminescence, 48 h; series mostly up to 57.5 µM
Outline: as §2

[2] = qHTS assay to identify inhibitors of the type 1 interferon - major histocompatibility complex class I in skeletal muscle: Counter screen cell viability and HiBit confirmation (AID 1347412); details: iHSKM muscle cells + IFN-b, HiBiT or CellTiter-Glo, 24 h; Potency: HiBiT; Viability, at 45.9 µM (top of the series); also: nearly all actives have a fitted effect of over 60% in size; also: potency is read from the fitted curve at half-maximal effect
Outline: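 After 24 h with human IFN-beta (4 ng/ml) and compound titrations (top 46 uM final, 1:3, 12 points), HLA-B HiBit myoblasts were lysed for either Nano-Glo HiBiT luminescence or CellTiter Glo viability on paired plates.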

[3] = qHTS assay for small molecule activators of the human pregnane X receptor (PXR) signaling pathway (AID 720659; call rule not given here); details: DPX-2 HepG2 CYP3A4-luciferase, 24 h; series mostly up to 92.3 µM
[4] = molecular target: Nuclear receptor subfamily 1 group I member 2 (Rattus norvegicus) (UniProt Q9R1A7); assay: qHTS assay for small molecule activators of the rat pregnane X receptor (rPXR) signaling pathway (AID 651751; call rule not given here); details: rPXR reporter cells, luciferase (One-Glo), 24 h
[5] = at 21.2 µM (top of the series), tumour line D
[6] = at 45.9 µM (top of the series), tumour line B
[7] = at 45.9 µM (top of the series), tumour line D

Nuclear receptor subfamily 1 group I member 2 (Rattus norvegicus), sequence (Q9R1A7 whole entry, looked up): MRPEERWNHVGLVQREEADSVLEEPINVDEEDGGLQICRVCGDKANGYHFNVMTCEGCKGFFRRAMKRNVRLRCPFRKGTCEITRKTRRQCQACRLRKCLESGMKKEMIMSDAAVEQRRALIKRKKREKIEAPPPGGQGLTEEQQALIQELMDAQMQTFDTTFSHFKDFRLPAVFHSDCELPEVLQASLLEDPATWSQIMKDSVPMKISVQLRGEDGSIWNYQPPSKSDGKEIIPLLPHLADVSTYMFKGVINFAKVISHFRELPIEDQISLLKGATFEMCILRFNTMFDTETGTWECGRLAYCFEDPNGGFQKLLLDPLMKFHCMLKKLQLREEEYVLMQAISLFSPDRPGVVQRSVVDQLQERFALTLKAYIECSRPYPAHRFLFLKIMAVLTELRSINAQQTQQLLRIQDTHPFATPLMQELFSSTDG

**Q.** Which activity, negative = cell killing ([1]; at 20 µM (top of the series), tumour line C) does the source give for `N#Cc1ccc(C(c2ccc(C#N)cc2)n2cncn2)cc1` here?
**A.** -3.52%

**Q.** And the activity, negative = cell killing ([1]; at 21.2 µM (top of the series), tumour line B)?
**A.** -10%

**Q.** What about the activity, negative = cell killing [1, 5] of the same compound?
**A.** -7.94%

**Q.** And the Potency (astro)?
**A.** inactive

**Q.** With `CCCS(=O)(=O)Nc1ccc(F)c(C(=O)c2c[nH]c3ncc(Cl)cc23)c1F` as the compound, how does the Potency (HeLa) read?
**A.** inactive

**Q.** And the Potency (Hek293T)?
**A.** inactive

**Q.** And the Potency (JEG-3)?
**A.** inactive

**Q.** And the Potency (OV90)?
**A.** inactive

**Q.** What about the Potency (Tov112D) of the same compound?
**A.** inactive

**Q.** With `CCCCNc1cc(C(=O)O)cc(S(N)(=O)=O)c1Oc1ccccc1` as the compound, how does the Potency (HeLa) read?
**A.** inactive

**Q.** What about the Potency (JEG-3) of the same compound?
**A.** inactive

**Q.** And the Potency (OV90)?
**A.** inactive

**Q.** What about the Potency (PA-1) of the same compound?
**A.** inactive

**Q.** And the Potency (SKOV3)?
**A.** inactive

**Q.** And the Potency (Tov-21-G)?
**A.** inactive

**Q.** And the Potency (Tov112D)?
**A.** inactive

**Q.** What about the activity, negative = cell killing [1, 5] of the same compound?
**A.** -6.33%

**Q.** And the activity, negative = cell killing ([1]; at 21.3 µM (top of the series), tumour line A)?
**A.** -23.2%

**Q.** And the Potency (astro)?
**A.** inactive

**Q.** Which Potency (JEG-3) does the source give for `Cc1cc2c(C(C)C)c(O)c(O)c(C=O)c2c(O)c1-c1c(C)cc2c(C(C)C)c(O)c(O)c(C=O)c2c1O` here?
**A.** inactive

**Q.** What about the Potency (Tov-21-G) of the same compound?
**A.** inactive

**Q.** What about the Potency (Tov112D) of the same compound?
**A.** inactive

**Q.** What about the Potency [2] of the same compound?
**A.** inactive

**Q.** And the outcome [3]?
**A.** inactive

**Q.** Which Potency (JEG-3) does the source give for `Nc1nc2ccc(OC(F)(F)F)cc2s1` here?
**A.** inactive

**Q.** And the Potency (OV90)?
**A.** inactive

**Q.** And the Potency (SKOV3)?
**A.** inactive

**Q.** And the Potency (astro)?
**A.** inactive

**Q.** Which results are given for `CN(C)C(=O)c1ccc(S(=O)(=O)c2ccc(NC(=O)[C@@](C)(O)C(F)(F)F)c(Cl)c2)cc1`?
**A.** Potency (HeLa): inactive; Potency (Hek293T): inactive; Potency (JEG-3): inactive; Potency (PA-1): inactive; Potency (Tov-21-G): inactive; Potency (Tov112D): inactive

**Q.** With `Cc1cnc(Nc2ccc(OCCN3CCCC3)cc2)nc1Nc1cccc(S(=O)(=O)NC(C)(C)C)c1` as the compound, how does the Potency (HeLa) read?
**A.** 7.08 µM (active)

**Q.** And the Potency (JEG-3)?
**A.** 12.6 µM (active)

**Q.** What about the Potency (OV90) of the same compound?
**A.** 17.8 µM (active)

**Q.** What about the Potency (PA-1) of the same compound?
**A.** 8.91 µM (active)

**Q.** What about the Potency (SKOV3) of the same compound?
**A.** 7.94 µM (active)

**Q.** What about the Potency (Tov-21-G) of the same compound?
**A.** 7.94 µM (active)

**Q.** And the Potency (Tov112D)?
**A.** 11.2 µM (active)

**Q.** And the Potency [2]?
**A.** 6.25 µM (active)

**Q.** For `COc1cccc2cc(-c3nc(C4CCC(C(=O)O)CC4)n4ncnc(N)c34)[nH]c12` (configuration not stated), which Potency (HeLa) is on record?
**A.** inactive

**Q.** And the Potency (JEG-3)?
**A.** inactive

**Q.** What about the Potency (OV90) of the same compound?
**A.** 7.94 µM (active)

**Q.** What about the Potency (PA-1) of the same compound?
**A.** 3.16 µM (active)

**Q.** What about the Potency (SKOV3) of the same compound?
**A.** 11.2 µM (active)

**Q.** What about the Potency (Tov-21-G) of the same compound?
**A.** 3.55 µM (active)

**Q.** What does the source list for `CC(C)(N)C(=O)N[C@H](COCc1ccccc1)C(=O)N1CCC2(CC1)CN(S(C)(=O)=O)c1ccccc12`?
**A.** Potency (HeLa): inactive; Potency (JEG-3): inactive; Potency (OV90): inactive; Potency (PA-1): inactive; Potency (Tov-21-G): inactive; Potency (Tov112D): inactive

**Q.** Which results are given for `O=c1[nH]cnc2[nH]ncc12`?
**A.** Potency (HeLa): inactive; Potency (JEG-3): inactive; Potency (OV90): inactive; Potency (PA-1): inactive; Potency (SKOV3): inactive; Potency (Tov-21-G): inactive; Potency (Tov112D): inactive; Potency (astro): inactive; max response [4]: 2.04%; outcome [3]: inactive

**Q.** What does the source list for `Cc1csc(NC(=O)c2sc3nc4c(c(C(F)(F)F)c3c2N)CCC4)n1`?
**A.** Potency (HeLa): 2.82 µM (active); Potency (Hek293T): 3.55 µM (active); Potency (OV90): 12.6 µM (active); Potency (Tov-21-G): 3.55 µM (active); Potency (Tov112D): 11.2 µM (active)

**Q.** What does the source list for `C[C@]12CCC(=O)C=C1CC[C@@H]1[C@@H]2[C@@H](O)C[C@@]2(C)[C@H]1CC[C@]2(O)C(=O)CO`?
**A.** Potency (HeLa): inactive; Potency (Hek293T): inactive; Potency (JEG-3): inactive; Potency (PA-1): inactive; Potency (Tov-21-G): inactive; Potency (Tov112D): inactive

**Q.** Which Potency (HeLa) does the source give for `COc1c(Cl)cc2c([nH]c3cnccc32)c1NC(=O)c1cccnc1C` here?
**A.** inactive

**Q.** What about the Potency (Hek293T) of the same compound?
**A.** inactive

**Q.** And the Potency (JEG-3)?
**A.** inactive

**Q.** And the Potency (OV90)?
**A.** inactive

**Q.** And the Potency (PA-1)?
**A.** inactive

**Q.** And the Potency (Tov-21-G)?
**A.** inactive

**Q.** What about the Potency (Tov112D) of the same compound?
**A.** inactive

**Q.** And the Potency [2]?
**A.** inactive

**Q.** For `Nc1nc2[nH]cc(CCc3ccc(C(=O)N[C@@H](CCC(=O)O)C(=O)O)cc3)c2c(=O)[nH]1`, which activity, negative = cell killing [1, 6] is on record?
**A.** -23.6%

**Q.** And the activity, negative = cell killing [1, 7]?
**A.** -14.3%

**Q.** What about the Potency ([1]; tumour line A) of the same compound?
**A.** 0.251 µM (active)

**Q.** What about the Potency (astro) of the same compound?
**A.** inactive

**Q.** For `O=C(NOC[C@H](O)CO)c1ccc(F)c(F)c1Nc1ccc(I)cc1F`, which Potency (HeLa) is on record?
**A.** inactive

**Q.** And the Potency (Hek293T)?
**A.** inactive

**Q.** What about the Potency (JEG-3) of the same compound?
**A.** inactive

**Q.** And the Potency (PA-1)?
**A.** inactive

**Q.** What about the Potency (SKOV3) of the same compound?
**A.** inactive

**Q.** What about the Potency (Tov112D) of the same compound?
**A.** inactive

**Q.** What about the Potency (astro) of the same compound?
**A.** 0.447 µM (active)

**Q.** What does the source list for `CNC(=O)c1ccccc1Sc1ccc2c(/C=C/c3ccccn3)n[nH]c2c1`?
**A.** Potency (HeLa): 3.98 µM (active) and 3.55 µM (active); Potency (Hek293T): 10 µM (active) and 12.6 µM (active); Potency (OV90): 11.2 µM (active); Potency (Tov-21-G): 11.2 µM (active); Potency (Tov112D): 8.91 µM (active); Potency (astro): 2 µM (active)

**Q.** For `S=C(NCc1ccc2c(c1)OCO2)N1CCN(c2ncnc3c2oc2ccccc23)CC1`, which Potency (HeLa) is on record?
**A.** inactive

**Q.** And the Potency (JEG-3)?
**A.** inactive

**Q.** What about the Potency (PA-1) of the same compound?
**A.** inactive

**Q.** And the Potency (Tov-21-G)?
**A.** inactive

**Q.** What about the Potency (Tov112D) of the same compound?
**A.** inactive

**Q.** What does the source list for `CC(c1cc2ccccc2s1)N(O)C(N)=O` (configuration not stated)?
**A.** Potency (Hek293T): inactive; Potency (JEG-3): inactive; Potency (OV90): inactive; Potency (PA-1): inactive; Potency (SKOV3): inactive; Potency (Tov-21-G): inactive; Potency (Tov112D): inactive; activity, negative = cell killing [1, 6]: -3.78%; activity, negative = cell killing [1, 7]: -20.5%; activity, negative = cell killing ([1]; at 46 µM (top of the series), tumour line A): -18.2%; activity, negative = cell killing ([1]; at 46.1 µM (top of the series), tumour line C): -18.9%; Potency (astro): inactive
